# Data reported in PubChem BioAssay (NCATS).
# Results filed as inconclusive are left out. A call without a number means that no potency is given here. Active and inactive are the calls of the source. Calls come from the whole dose curve; as a rule, active = well fitted inhibition curve with a large enough effect; inconclusive = small, poorly fitted or top-dose-only effect; inactive = no such curve, though single readings can be large or run the other way.
# Experiment: BET inhibitor-based combinations targeting novel dependencies in MECOM-rearranged (r) AML: OCI-AML3 cell line (AID 2202232); note: nearly all actives have a fitted effect of over 35% in size
# Conditions: CellTiter-Glo luminescence, 48 h; Potency: OCI-AML3 viability; series mostly up to 46 µM
# Text: Ecotropic viral insertion site 1 (EVI1) is located on chromosome 3q26.2 as part of the MECOM (MDS and EVI1 complex) locus. Under normal hematopoiesis, EVI1 is a regulator of hematopoietic stem cell maintenance and self-renewal and EVI1 levels decrease as the cells differentiate. In approximately 5-10% of de novo acute myeloid leukemia (AML) EVI1 is aberrantly expressed, including Chromosomal inv(3)(q21;q26.2) or t(3;3)(q21;q26.2) alterations (MECOM-r) that account for about 50% of AML with EVI1 overexpression 31. AMLs with high levels of EVI1 have a poor prognosis and an overall survival time averaging between 10-14 months. EVI1 overexpression confers resistance in leukemia cells, highlighting the need to develop new targeted therapies for EVI1 overexpressing AMLs.
# Here, we performed an unbiased chemical drug screening by evaluating the single agent activity of a collection of 2,480 oncology-focused, approved and investigational drugs (NCATS Mechanism Interrogation Plates, MIPE v5.0) against a panel of seven AML cell lines. These included four MECOM-r cell-lines (AML-191, AML-194, UCSD-AML1 and HNT-34) and three non-MECOM-r AMLs (MV4-11, OCI-AML3 and SET-2). Exploiting the mechanistic redundancy built in the library, we identified target-level sensitivities in MECOM-r AML cells and relative activity as compared to other AML subtypes.
# A collection of 2480 mechanistically annotated dugs (MIPE v5.0) was used to screen four 3q26.2 rearranged AML cell lines and three non-3q26.2 rearranged AML cell lines. This library purposely exploits redundancy by including multiple inhibitors of key onco-targets, while simultaneously encompassing mechanistic diversity, targeting more than 800 distinct mechanisms of action. Briefly, cells were seeded in 5 uL of growth media using a Multidrop Combi dispenser into 1536 well white polystyrene tissue culture treated plates (Corning) at a density of 500cells/well. For each cell-line, for each of the 2480 drugs in MIPE v5.0 library, an 11-point dose curve was generated via a 1536 pin-tool. Plates were incubated for 48 hr at standard incubator conditions, covered by a stainless steel gasketed lid to prevent evaporation. Cell viability was determined by luminescence based, Cell Titer Glo assay (Promega). In detail, 3 uL of Cell Titer Glo were added to each well and plates were incubated at room temperature for 15 min with a stainless-steel lid in place. Luminescence readings were taken using a Viewlux (PerkinElmer) with a 2 s exposure time per plate. Compound dose-response curves were normalized to DMSO and empty well controls on each plate. Quantitative drug activity data from dose-response curves was determined utilizing area Under the Curve (AUC) and Z-transformed AUC (Z-AUC, a mean-centering transformation applied to each individual cell-line screened).
# Potency is the fitted concentration of half-maximal effect.
row,SMILES,Potency
1,C[C@@H](C1CC[C@@]2(O)C3=CC(=O)[C@@H]4C[C@@H](O)[C@@H](O)C[C@]4(C)[C@H]3CC[C@]12C)[C@H](O)CCC(C)(C)O (stereo not given in full),inactive
2,CN[C@@H]1Cc2cccc3[nH]c(=O)n(c23)C1,inactive
3,CN1C(=O)[C@@H](NC(=O)[C@H](CCC(F)(F)F)[C@H](CCC(F)(F)F)C(N)=O)N=C(c2ccccc2)c2ccccc21,inactive
4,Cc1ncc(OC[C@@]2(c3cccc(F)c3)C[C@H]2C(=O)Nc2ccc(F)cn2)c(C)n1,inactive
5,CCN1C[C@]2(OC(=O)c3ccccc3NC(C)=O)CC[C@H](OC)[C@@]34[C@H]5CC6[C@@H](OC)C[C@](O)(C(C[C@@H]23)[C@@H]14)[C@@]5(O)[C@@H]6OC,inactive
6,CCN1CCN(C(=O)Cc2ccc(Nc3ncc(F)c(Nc4ccc(C(=O)Nc5ccccc5Cl)cc4)n3)cc2)CC1,2.95 µM (active)
7,Fc1ccc(C(OCCN2CCN(CCCc3ccccc3)CC2)c2ccc(F)cc2)cc1,29.5 µM (active)
8,CC[C@@H](C(N)=O)N1CCCC1=O,inactive
9,CC(NC(C)(C)C)C(=O)c1cccc(Cl)c1 (stereo not given),inactive
10,O=c1[nH]c2ccc(Cl)cc2c(N[C@@H]2CN3CCC2CC3)c1-c1nc2ccccc2[nH]1,0.417 µM (active)
11,CCCN1CCO[C@@H]2c3cc(O)ccc3OC[C@H]21,inactive
12,CC(C)c1cccc(C(C)C)c1O,inactive
13,Cc1sc2c(c1C)C(c1ccc(Cl)cc1)=N[C@@H](CC(N)=O)c1nnc(C)n1-2,0.105 µM (active)
14,O=C1C=CC[C@@H]2[C@H]3CCCN4CCC[C@@H](CN12)[C@@H]34,inactive
15,CCOP(=O)(OCC)C(C)NC(=O)N(CCCl)N=O (stereo not given),inactive
16,COc1ccc(C(=O)c2c(C)n(CCN3CCOCC3)c3cc(I)ccc23)cc1,9.34 µM (active)
17,CN(C)CCN(C)CCc1ccc(Cl)c(Cl)c1,inactive
18,C/C=C(/C)C(=O)O[C@H]1C(C)=C2[C@H]([C@@H]1OC(=O)CCCCCCC)[C@@](C)(OC(C)=O)C[C@H](OC(=O)CCC)[C@@]1(O)[C@H]2OC(=O)[C@@]1(C)O,0.662 µM (active)
19,O=C(NCC1CCOCC1)c1cnc(Nc2ccc(Cl)cc2Cl)nc1C(F)(F)F,inactive
20,CC1(C)CC[C@]2(NC(=O)C(C)(F)F)CC[C@]3(C)[C@H](C(=O)C=C4[C@@]5(C)C=C(C#N)C(=O)C(C)(C)[C@@H]5CC[C@]43C)[C@@H]2C1,1.48 µM (active)

row,SMILES,Potency
1,CN1C(=O)CCS(=O)(=O)C1c1ccc(Cl)cc1 (stereo not given),inactive
2,C[C@](O)(COc1ccc(C#N)cc1)C(=O)Nc1ccc(C#N)c(C(F)(F)F)c1,inactive
3,COC1=C[C@@H]2[C@@H]3Cc4ccc(OC)c(O)c4[C@]2(CCN3C)CC1=O,inactive
4,Cc1ccccc1-n1c(Cn2cnc3c(N)ncnc32)nc2cccc(C)c2c1=O,2.95 µM (active)
5,COC(=O)[C@@]12OC[C@]34[C@H]([C@@H](O)[C@@H]1O)[C@@]1(C)CC(=O)C(O)=C(C)[C@@H]1C[C@H]3OC(=O)[C@H](OC(=O)/C=C(\C)C(C)C)[C@@H]24,0.0074 µM (active)
6,CC1=C2C[C@H]3[C@@H](CC=C4C[C@@H](O)CC[C@@]43C)[C@@H]2CC[C@]12O[C@@H]1C[C@H](C)CN[C@H]1[C@H]2C,inactive
7,COc1cccc2c1C(=O)c1c(O)c3c(c(O)c1C2=O)C[C@@](O)(C(=O)CO)CC3OC1CC(N2CCOC(OC)C2)C(O)C(C)O1 (stereo not given in full),0.0047 µM (active)
8,CCCCCCC(C)(C)c1cc(O)c2c(c1)OC(C)(C)C1CC=C(CO)C[C@H]21 (stereo not given in full),26.3 µM (active)
9,COc1cc(C)[nH]c(=O)c1CNC(=O)c1c(C)n([C@H](C)C2CCN(CC(F)(F)F)CC2)c2ccccc12,14.8 µM (active)
10,O=C(Oc1ccc([N+](=O)[O-])cc1)N1CCN(Cc2cccc(Oc3ccccc3)c2)CC1,inactive
11,CN(C)c1cc2c(cc1Sc1nc3c(N)nccc3n1CCNCC(C)(C)C)OCO2,1.18 µM (active)
12,CC[C@@]1(O)C(=O)OCc2c1cc1n(c2=O)Cc2cc3ccccc3nc2-1,0.0132 µM (active)
13,O=C1CC[C@@]2(O)[C@H]3Cc4ccc(O)c5c4[C@@]2(CCN3CC2CC2)[C@H]1O5,inactive
14,CN1[C@H]2CC(O)C[C@H]1[C@H]1O[C@H]12 (stereo not given in full),inactive
15,C/C=C(\C)C(=O)N[C@@H](c1ccccc1)[C@@H](O)C(=O)O[C@H]1C[C@@]2(O)[C@@H](OC(=O)c3ccccc3)[C@@H]3[C@]4(OC(C)=O)CO[C@@H]4C[C@H](O)[C@@]3(C)C(=O)[C@H](OC(C)=O)C(=C1C)C2(C)C,0.0132 µM (active)
16,CC(=O)N1N=C(c2ccc(N)cc2)c2cc3c(cc2C[C@H]1C)OCO3,inactive
17,N=c1c2c(-c3ccccc3)c(-c3ccccc3)n(Cc3ccccc3)c2ncn1C1CCC(O)CC1 (stereo not given),8.33 µM (active)
18,C[C@]12COC(=O)C[C@@H]1CC[C@@H]1[C@@H]2CC[C@@]2(C)[C@H]1CC[C@]2(C)O,inactive
19,COc1ccc(C(=O)c2c(C)n(CCN3CCOCC3)c3ccccc23)cc1,3.72 µM (active)
20,COc1ccc(N(C(=O)Oc2c(C)cccc2C)c2ccnc(Nc3ccc(N4CCN(C)CC4)cc3)n2)c(OC)c1,5.9 µM (active)
